Assay results reported in the supplement of paper PMC3342239.
Structures can show the parent of a compound that is named as a salt.

System: Saccharomyces cerevisiae
Test: fraction of cells in G1 phase (DNA content, flow cytometry); higher = more cells with unreplicated DNA (G1 delay)
Details: temperature: 30 C; YPD; JTY2953 pdr5 snq2 (sensitized); drug added to: cultures diluted from stationary phase; 6-7 h
Outline: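 S. cerevisiae in YPD at 30°C was dosed with library drugs, using a final 20 µg/ml for sensitized JTY2953 diluted 1∶200 from overnight and fixed at 6–7 h, or dosing dividing JTY2953 (fixed at 6 h) and BY4741 (fixed at 4.33 h). Ethanol-fixed, SYTOX Green-stained cells were read by flow cytometry (10,000 events). The G1 fraction is taken as the Dean-Jett-Fox G1 peak area divided by the G1 and G2/M areas combined.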

## OCCN(CCO)c1nc(N2CCCCC2)c2nc(N(CCO)CCO)nc(N3CCCCC3)c2n1 [Dipyridamole] (39.6324 µM)
  fraction of cells in G1 phase: 0.535

## COC(=O)Nc1nc2cc([S+]([O-])c3ccccc3)ccc2[nH]1 (configuration not stated) [Oxfendazole] (63.421 µM)
  fraction of cells in G1 phase: 0.536

## CN1C2CCCC1CC(NC(=O)c1nn(C)c3ccccc13)C2 (configuration not stated) [Granisetron] (64.0168 µM)
  fraction of cells in G1 phase: 0.486

## Cc1cnc(C(=O)O)c[n+]1[O-] [Acipimox] (129.764 µM)
  fraction of cells in G1 phase: 0.493

## COc1cc(NC(C)CCCN)c2ncccc2c1 (configuration not stated) [Primaquine phosphate] (77.1146 µM)
  fraction of cells in G1 phase: 0.461

## CCN(CC)C(=O)/C(C#N)=C/c1cc(O)c(O)c([N+](=O)[O-])c1 [Entacapone] (65.5109 µM)
  fraction of cells in G1 phase: 0.508

## CN(CCOc1ccc(CC2SC(=O)NC2=O)cc1)c1ccccn1 (configuration not stated) [Rosiglitazone maleate] (42.2386 µM)
  fraction of cells in G1 phase: 0.574

## COc1cc2c3cc1Oc1cc(ccc1O)C[C@@H]1c4c(cc(OC)c(O)c4Oc4ccc(cc4)C[C@@H]3N(C)CC2)CC[N+]1(C)C [Tubocurarine Cl  (+)] (32.8004 µM)
  fraction of cells in G1 phase: 0.464

## O=C(CCCN1CCN(c2ccccn2)CC1)c1ccc(F)cc1 [Azaperone] (61.0864 µM)
  fraction of cells in G1 phase: 0.582

## Nc1c2c(nc3ccccc13)CCCC2 [Tacrine HCl] (100.873 µM)
  fraction of cells in G1 phase: 0.541

## CC(=O)Oc1ccccc1C(=O)O [Acetylsalicylic acid] (111.011 µM)
  fraction of cells in G1 phase: 0.49

## NS(=O)(=O)c1cc2c(cc1Cl)NC(C(Cl)Cl)NS2(=O)=O (configuration not stated) [Trichloromethiazide] (52.5406 µM)
  fraction of cells in G1 phase: 0.494
